# Laboratory results taken from publication PMC7862700, “An all-to-all approach to the identification of sequence-specific readers for epigenetic DNA modifications on cytosine”.
# Experiments:
# Assay in all cases: DAPPL (digital affinity profiling via proximity ligation, sequencing); 10 mM Tris-HCl pH 7.5, 50 mM NaCl, 1 mM DTT, 4% glycerol, room temperature, 30 min; GST-TFs on glutathione beads, 16-mer random dsDNA library, 0.1% formaldehyde crosslink after washing; high values mean tight binding
# FLI1 = biological target: T1, FLI1 (Homo sapiens, UniProt Q01543 1-452); settings: protein: recombinant; tags: N-terminal GST; dsDNA, one strand shown
# T1 sequence: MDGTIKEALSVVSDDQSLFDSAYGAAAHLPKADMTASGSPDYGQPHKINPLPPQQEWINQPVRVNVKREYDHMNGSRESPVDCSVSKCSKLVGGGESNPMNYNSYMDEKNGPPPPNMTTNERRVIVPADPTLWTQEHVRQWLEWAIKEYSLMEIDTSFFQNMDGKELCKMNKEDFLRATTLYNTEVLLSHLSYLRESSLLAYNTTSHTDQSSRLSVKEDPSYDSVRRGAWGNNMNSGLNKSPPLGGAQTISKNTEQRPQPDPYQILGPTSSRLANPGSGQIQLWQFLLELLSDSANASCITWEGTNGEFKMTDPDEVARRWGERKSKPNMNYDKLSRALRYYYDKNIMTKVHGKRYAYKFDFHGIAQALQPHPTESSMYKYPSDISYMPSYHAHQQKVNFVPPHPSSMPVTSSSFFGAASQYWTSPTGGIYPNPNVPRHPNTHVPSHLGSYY
# How it was run: (§1)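 Pools were built from human transcription factors expressed in yeast as GST fusions, captured on glutathione beads and DNA-barcoded, along with a tag-only sample. Incubation with 200 nmole of a 16-mer random double-stranded DNA library lasted 30 min at room temperature in Tris/NaCl/DTT/glycerol buffer, and was followed by washing, 0.1% formaldehyde crosslinking, proximity ligation, PCR amplification and Illumina NextSeq500 sequencing. Binding signal is the quotient of each hexamer's read frequency for a factor and its frequency for the tag-only sample.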
# ELK1 = biological target: T2, ELK1 (Homo sapiens, UniProt P19419 1-428); settings: protein: recombinant; tags: N-terminal GST; dsDNA, one strand shown
# T2 sequence: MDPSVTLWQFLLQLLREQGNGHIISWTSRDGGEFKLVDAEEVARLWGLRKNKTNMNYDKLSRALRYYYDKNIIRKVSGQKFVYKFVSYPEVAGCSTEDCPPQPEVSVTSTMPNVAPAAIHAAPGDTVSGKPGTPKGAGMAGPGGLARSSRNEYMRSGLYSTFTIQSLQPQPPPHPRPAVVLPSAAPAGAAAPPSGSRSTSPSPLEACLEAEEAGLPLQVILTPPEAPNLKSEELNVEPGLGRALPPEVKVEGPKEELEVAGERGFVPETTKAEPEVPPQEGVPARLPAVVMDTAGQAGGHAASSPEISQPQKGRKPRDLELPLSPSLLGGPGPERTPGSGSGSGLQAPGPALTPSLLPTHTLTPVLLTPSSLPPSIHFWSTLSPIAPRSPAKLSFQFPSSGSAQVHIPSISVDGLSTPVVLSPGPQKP
# How it was run: as §1
# GABPA = biological target: T3, GABPA (Homo sapiens, UniProt Q06546 1-454); settings: protein: recombinant; tags: N-terminal GST; dsDNA, one strand shown
# T3 sequence: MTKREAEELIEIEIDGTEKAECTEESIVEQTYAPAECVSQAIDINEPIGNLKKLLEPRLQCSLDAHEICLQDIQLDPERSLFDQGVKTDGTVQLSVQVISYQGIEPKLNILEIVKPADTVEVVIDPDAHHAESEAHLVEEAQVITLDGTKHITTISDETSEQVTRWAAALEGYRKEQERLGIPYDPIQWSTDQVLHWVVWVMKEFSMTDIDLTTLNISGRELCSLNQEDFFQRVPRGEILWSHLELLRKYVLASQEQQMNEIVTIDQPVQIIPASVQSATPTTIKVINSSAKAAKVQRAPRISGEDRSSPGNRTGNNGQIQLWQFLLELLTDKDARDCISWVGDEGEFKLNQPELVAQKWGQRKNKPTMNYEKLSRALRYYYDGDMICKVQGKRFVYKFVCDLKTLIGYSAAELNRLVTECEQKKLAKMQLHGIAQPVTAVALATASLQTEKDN
# How it was run: as §1
# ERG = biological target: T4, ERG (Homo sapiens, UniProt P11308 1-479); settings: protein: recombinant; tags: N-terminal GST; dsDNA, one strand shown
# T4 sequence: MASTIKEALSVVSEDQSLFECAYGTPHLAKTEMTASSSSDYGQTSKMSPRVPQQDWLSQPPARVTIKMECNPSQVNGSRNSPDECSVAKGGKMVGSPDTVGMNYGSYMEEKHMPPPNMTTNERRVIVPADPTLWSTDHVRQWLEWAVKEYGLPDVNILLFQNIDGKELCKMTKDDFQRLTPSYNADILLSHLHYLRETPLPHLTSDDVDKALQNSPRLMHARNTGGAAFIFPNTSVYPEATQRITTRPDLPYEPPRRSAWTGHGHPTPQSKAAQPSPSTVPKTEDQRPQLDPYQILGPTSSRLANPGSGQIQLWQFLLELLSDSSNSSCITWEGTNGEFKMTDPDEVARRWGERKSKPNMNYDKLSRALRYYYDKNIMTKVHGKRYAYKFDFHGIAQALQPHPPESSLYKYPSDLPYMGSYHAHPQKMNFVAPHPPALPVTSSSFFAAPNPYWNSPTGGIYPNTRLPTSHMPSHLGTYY
# How it was run: as §1
# ELF1 = ELF1 (Homo sapiens, UniProt P32519 1-619); settings: protein: recombinant; tags: N-terminal GST; dsDNA, one strand shown
# ELF1, sequence (P32519 whole entry): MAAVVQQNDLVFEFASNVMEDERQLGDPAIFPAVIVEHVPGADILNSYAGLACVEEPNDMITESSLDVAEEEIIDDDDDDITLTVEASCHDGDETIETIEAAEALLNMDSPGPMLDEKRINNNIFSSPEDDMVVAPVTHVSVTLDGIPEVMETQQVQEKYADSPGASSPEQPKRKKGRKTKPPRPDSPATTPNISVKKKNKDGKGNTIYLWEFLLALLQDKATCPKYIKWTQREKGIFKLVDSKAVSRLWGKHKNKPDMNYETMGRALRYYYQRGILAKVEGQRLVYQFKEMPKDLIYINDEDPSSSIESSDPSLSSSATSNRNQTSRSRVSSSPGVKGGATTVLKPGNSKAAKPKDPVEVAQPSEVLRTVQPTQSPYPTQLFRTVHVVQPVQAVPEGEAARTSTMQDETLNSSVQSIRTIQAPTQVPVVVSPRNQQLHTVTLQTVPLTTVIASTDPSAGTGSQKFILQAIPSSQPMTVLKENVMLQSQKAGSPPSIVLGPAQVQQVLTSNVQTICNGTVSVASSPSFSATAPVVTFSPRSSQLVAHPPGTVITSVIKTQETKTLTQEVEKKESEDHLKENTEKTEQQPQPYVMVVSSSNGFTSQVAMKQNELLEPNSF
# How it was run: as §1
# EHF = biological target: T5, EHF (Homo sapiens, UniProt Q9NZC4 1-300); settings: protein: recombinant; tags: N-terminal GST; dsDNA, one strand shown
# T5 sequence: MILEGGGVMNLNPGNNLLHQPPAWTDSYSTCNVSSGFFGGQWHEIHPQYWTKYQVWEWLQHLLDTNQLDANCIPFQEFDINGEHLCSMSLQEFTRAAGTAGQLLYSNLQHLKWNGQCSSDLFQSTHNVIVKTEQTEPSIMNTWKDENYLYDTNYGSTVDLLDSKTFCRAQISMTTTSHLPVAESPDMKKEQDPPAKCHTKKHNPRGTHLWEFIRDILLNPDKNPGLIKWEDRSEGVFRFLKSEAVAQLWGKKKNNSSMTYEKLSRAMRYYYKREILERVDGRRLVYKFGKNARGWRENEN
# How it was run: as §1
# SPI1 = SPI1 (Homo sapiens, UniProt P17947 1-270); settings: protein: recombinant; tags: N-terminal GST; dsDNA, one strand shown
# How it was run: as §1
# SPIB = SPIB (Homo sapiens, UniProt Q01892 1-262); settings: protein: recombinant; tags: N-terminal GST; dsDNA, one strand shown
# SPIB, sequence (Q01892 whole entry): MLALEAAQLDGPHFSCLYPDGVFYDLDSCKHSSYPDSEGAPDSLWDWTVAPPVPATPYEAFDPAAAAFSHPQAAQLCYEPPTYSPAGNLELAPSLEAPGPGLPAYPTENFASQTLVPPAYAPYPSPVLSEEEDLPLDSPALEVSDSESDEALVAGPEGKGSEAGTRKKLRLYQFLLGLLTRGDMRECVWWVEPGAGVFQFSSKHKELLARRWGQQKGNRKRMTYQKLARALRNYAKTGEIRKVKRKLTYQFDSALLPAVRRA
# How it was run: as §1
# ELK3 = biological target: T6, ELK3 (Homo sapiens, UniProt P41970 1-407); settings: protein: recombinant; tags: N-terminal GST; dsDNA, one strand shown
# T6 sequence: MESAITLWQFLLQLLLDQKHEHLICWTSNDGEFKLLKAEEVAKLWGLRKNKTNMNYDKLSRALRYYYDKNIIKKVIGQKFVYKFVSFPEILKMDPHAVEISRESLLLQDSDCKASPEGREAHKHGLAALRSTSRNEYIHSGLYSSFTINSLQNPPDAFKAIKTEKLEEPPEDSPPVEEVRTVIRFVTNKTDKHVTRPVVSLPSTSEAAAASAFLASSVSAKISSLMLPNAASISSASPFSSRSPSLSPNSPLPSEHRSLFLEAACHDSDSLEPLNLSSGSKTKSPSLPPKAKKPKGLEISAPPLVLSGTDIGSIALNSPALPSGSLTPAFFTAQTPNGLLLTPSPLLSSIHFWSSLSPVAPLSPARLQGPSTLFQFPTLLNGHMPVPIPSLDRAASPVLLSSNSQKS
# How it was run: as §1
# FEV = biological target: T7, FEV (Homo sapiens, UniProt Q99581 1-238); settings: protein: recombinant; tags: N-terminal GST; dsDNA, one strand shown
# T7 sequence: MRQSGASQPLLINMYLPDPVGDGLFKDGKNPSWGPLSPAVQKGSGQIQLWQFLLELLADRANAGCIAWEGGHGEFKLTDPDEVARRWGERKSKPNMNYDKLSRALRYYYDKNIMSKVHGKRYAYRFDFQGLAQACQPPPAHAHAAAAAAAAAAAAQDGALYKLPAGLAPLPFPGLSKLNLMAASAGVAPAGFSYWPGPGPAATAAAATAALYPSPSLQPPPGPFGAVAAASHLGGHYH
# How it was run: as §1
# ETV5 = ETV5 (Homo sapiens, UniProt P41161 1-510); settings: protein: recombinant; tags: N-terminal GST; dsDNA, one strand shown
# ETV5, sequence (P41161 whole entry): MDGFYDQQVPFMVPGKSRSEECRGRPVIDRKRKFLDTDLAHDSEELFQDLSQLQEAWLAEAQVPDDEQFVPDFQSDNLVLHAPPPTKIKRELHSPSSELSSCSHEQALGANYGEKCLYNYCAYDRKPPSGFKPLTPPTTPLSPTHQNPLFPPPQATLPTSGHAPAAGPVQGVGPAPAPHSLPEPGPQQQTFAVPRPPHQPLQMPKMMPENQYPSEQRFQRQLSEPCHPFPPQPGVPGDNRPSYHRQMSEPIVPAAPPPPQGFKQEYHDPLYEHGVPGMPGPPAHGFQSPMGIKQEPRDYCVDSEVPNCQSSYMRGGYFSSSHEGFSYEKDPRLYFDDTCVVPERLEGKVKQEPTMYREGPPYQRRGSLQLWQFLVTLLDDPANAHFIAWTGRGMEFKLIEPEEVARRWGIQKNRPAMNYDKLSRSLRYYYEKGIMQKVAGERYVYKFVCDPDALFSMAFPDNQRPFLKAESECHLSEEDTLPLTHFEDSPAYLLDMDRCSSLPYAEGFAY
# How it was run: as §1
# HSF1 = HSF1 (Homo sapiens, UniProt Q00613 1-529); settings: protein: recombinant; tags: N-terminal GST; chain copies: 3; dsDNA, one strand shown
# HSF1, sequence (Q00613 whole entry): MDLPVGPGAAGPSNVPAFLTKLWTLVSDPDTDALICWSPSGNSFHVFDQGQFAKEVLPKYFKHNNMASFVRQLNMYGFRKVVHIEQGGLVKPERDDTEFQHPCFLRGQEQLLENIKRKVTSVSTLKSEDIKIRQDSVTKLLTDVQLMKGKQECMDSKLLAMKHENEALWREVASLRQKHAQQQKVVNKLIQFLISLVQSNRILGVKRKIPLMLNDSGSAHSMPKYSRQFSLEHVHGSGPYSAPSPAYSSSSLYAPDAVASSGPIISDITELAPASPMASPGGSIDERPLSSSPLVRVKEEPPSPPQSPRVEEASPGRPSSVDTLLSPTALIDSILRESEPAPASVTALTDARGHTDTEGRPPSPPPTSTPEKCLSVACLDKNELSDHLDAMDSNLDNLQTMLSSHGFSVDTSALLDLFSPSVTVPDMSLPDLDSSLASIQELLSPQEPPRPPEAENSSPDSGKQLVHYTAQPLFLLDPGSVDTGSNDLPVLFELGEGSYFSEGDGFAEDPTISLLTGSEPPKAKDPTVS
# How it was run: as §1
# SPIC = biological target: T8, SPIC (Homo sapiens, UniProt Q8N5J4 1-248); settings: protein: recombinant; tags: N-terminal GST; dsDNA, one strand shown
# T8 sequence: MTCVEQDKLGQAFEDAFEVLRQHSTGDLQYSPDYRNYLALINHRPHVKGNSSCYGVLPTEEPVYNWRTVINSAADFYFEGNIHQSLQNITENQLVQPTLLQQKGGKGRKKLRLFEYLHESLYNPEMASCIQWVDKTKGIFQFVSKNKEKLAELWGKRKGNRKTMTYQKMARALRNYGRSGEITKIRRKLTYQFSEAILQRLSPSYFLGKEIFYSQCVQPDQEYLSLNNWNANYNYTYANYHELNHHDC
# How it was run: as §1
# ELF4 = ELF4 (Homo sapiens, UniProt Q99607 1-663); settings: protein: recombinant; tags: N-terminal GST; dsDNA, one strand shown
# ELF4, sequence (Q99607 whole entry): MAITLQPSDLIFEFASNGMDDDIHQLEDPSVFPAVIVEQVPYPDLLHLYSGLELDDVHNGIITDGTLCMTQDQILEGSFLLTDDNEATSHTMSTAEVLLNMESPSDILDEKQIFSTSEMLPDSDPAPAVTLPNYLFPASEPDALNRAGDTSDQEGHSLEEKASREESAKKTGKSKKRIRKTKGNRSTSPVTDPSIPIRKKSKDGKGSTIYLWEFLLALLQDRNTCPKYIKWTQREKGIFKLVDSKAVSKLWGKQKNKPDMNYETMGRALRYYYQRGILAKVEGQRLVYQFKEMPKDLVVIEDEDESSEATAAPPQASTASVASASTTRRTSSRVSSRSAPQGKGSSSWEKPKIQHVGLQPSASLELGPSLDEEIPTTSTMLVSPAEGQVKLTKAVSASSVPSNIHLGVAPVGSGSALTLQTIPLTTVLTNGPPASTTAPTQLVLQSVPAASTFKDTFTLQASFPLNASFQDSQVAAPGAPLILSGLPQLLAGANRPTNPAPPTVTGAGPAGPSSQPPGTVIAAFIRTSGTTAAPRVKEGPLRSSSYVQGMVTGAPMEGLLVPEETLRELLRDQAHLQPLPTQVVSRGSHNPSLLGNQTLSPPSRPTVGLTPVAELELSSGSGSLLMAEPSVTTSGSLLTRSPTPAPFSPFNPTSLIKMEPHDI
# How it was run: as §1
# ELK4 = biological target: T9, ELK4 (Homo sapiens, UniProt P28324-2 1-405); settings: protein: recombinant; tags: N-terminal GST; dsDNA, one strand shown
# T9 sequence: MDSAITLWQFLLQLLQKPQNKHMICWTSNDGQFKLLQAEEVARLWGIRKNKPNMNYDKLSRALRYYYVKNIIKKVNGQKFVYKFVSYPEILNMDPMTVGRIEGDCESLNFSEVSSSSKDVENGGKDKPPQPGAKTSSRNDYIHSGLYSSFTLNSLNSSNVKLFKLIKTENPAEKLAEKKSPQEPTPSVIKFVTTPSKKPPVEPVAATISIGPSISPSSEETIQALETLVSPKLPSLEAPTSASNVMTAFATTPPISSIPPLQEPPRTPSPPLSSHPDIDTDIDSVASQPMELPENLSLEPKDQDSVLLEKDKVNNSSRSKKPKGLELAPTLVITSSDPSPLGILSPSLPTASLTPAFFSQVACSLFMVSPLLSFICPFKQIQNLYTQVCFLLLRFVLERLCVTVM
# How it was run: as §1
# ETV2 = biological target: T10, ETV2 (Homo sapiens, UniProt O00321 1-342); settings: protein: recombinant; tags: N-terminal GST; dsDNA, one strand shown
# T10 sequence: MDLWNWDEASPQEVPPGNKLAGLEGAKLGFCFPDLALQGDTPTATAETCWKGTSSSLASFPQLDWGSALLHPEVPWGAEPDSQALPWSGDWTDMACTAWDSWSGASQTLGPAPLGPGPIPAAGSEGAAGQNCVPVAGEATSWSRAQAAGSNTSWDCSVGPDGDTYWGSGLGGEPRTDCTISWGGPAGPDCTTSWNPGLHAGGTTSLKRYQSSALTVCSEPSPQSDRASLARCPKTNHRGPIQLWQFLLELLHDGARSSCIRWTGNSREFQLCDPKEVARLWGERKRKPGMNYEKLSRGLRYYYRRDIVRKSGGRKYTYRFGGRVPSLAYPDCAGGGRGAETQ
# How it was run: as §1
# ELF3 = biological target: T11, ELF3 (Homo sapiens, UniProt P78545 1-371); settings: protein: recombinant; tags: N-terminal GST; dsDNA, one strand shown
# T11 sequence: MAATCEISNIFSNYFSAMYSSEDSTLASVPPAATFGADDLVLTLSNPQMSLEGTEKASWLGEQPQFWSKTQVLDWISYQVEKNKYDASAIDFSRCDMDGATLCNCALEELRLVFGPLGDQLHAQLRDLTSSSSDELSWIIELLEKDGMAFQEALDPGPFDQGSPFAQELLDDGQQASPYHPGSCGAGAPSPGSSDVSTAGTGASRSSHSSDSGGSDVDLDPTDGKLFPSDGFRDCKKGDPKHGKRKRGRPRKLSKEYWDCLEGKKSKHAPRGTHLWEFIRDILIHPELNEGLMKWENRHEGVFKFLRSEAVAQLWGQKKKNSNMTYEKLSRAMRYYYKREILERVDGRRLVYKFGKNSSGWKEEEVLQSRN
# How it was run: as §1
# CRX = CRX (Homo sapiens, UniProt O43186 1-299); settings: protein: recombinant; tags: N-terminal GST; dsDNA, one strand shown
# CRX, sequence (O43186 whole entry): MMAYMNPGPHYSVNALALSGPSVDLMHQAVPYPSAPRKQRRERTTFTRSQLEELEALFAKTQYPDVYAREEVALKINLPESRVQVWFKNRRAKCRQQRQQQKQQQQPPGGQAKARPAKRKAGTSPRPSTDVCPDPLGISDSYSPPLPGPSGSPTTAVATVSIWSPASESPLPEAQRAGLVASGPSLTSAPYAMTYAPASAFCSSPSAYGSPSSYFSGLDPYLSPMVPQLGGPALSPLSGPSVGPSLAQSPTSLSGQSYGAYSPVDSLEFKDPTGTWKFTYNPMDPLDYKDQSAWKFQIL
# How it was run: as §1
# ETV1 = ETV1 (Homo sapiens, UniProt P50549 1-477); settings: protein: recombinant; tags: N-terminal GST; dsDNA, one strand shown
# ETV1, sequence (P50549 whole entry): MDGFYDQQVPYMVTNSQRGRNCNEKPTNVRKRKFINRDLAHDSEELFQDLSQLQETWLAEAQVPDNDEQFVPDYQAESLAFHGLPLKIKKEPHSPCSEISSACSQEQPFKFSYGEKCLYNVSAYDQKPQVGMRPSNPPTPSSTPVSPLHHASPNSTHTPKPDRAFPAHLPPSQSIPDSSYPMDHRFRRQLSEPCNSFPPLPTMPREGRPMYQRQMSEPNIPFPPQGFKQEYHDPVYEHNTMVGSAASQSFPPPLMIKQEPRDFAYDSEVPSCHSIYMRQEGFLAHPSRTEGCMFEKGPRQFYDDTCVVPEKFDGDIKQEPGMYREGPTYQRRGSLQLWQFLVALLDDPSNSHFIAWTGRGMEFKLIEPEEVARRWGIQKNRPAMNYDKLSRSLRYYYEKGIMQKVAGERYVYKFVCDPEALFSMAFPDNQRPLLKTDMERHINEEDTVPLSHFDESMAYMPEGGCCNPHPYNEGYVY
# How it was run: as §1
sequence,measurement,setting,value
TAGGCT,binding signal,FLI1,"1.22 fold enrichment (6-mer frequency, TF over GST control)"
same,binding signal,ELK1,"1.18 fold enrichment (6-mer frequency, TF over GST control)"
same,binding signal,GABPA,"1.3 fold enrichment (6-mer frequency, TF over GST control)"
same,binding signal,ERG,"1.23 fold enrichment (6-mer frequency, TF over GST control)"
same,binding signal,ELF1,"1.21 fold enrichment (6-mer frequency, TF over GST control)"
same,binding signal,EHF,"1.2 fold enrichment (6-mer frequency, TF over GST control)"
same,binding signal,SPI1,"1.19 fold enrichment (6-mer frequency, TF over GST control)"
same,binding signal,SPIB,"1.1 fold enrichment (6-mer frequency, TF over GST control)"
same,binding signal,ELK3,"1.26 fold enrichment (6-mer frequency, TF over GST control)"
same,binding signal,FEV,"1.25 fold enrichment (6-mer frequency, TF over GST control)"
same,binding signal,ETV5,"1.19 fold enrichment (6-mer frequency, TF over GST control)"
same,binding signal,HSF1,"1.45 fold enrichment (6-mer frequency, TF over GST control)"
same,binding signal,SPIC,"1.29 fold enrichment (6-mer frequency, TF over GST control)"
same,binding signal,ELF4,"1.2 fold enrichment (6-mer frequency, TF over GST control)"
same,binding signal,ELK4,"1.13 fold enrichment (6-mer frequency, TF over GST control)"
same,binding signal,ETV2,"1.09 fold enrichment (6-mer frequency, TF over GST control)"
same,binding signal,ELF3,"1.1 fold enrichment (6-mer frequency, TF over GST control)"
same,binding signal,CRX,"1.99 fold enrichment (6-mer frequency, TF over GST control)"
same,binding signal,ETV1,"1.08 fold enrichment (6-mer frequency, TF over GST control)"
